# Measured values reported in PubChem BioAssay AID624126 (The Scripps Research Institute Molecular Screening Center, 2012).
# About 1,400 (0.39%) of roughly 360,000 compounds were called active.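 The calls were made as follows: active = activation above its plate's cutoff, the mean activation of sample wells plus 3 SD; inactive = the rest.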 Many of the other results were omitted from the sample, so actives are more common in it than they were.
# Molecular target: Muscarinic acetylcholine receptor M4 (Homo sapiens) (UniProt P08173)
# Sequence (P08173 whole entry, looked up): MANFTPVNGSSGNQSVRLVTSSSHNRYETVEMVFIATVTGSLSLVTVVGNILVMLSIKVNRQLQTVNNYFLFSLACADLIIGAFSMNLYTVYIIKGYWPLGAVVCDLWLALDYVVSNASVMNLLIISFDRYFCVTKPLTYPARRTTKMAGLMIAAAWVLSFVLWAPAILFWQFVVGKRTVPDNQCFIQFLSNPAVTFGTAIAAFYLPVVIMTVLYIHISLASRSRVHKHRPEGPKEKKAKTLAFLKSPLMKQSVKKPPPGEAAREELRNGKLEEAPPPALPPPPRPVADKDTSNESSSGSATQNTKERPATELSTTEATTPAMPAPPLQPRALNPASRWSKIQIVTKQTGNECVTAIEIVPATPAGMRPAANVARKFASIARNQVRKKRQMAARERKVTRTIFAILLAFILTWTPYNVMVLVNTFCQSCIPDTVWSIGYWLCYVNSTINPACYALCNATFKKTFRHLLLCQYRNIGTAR
# Assay: CHRM4 PAMs potentiating acetylcholine calcium signal – CHO-K1 cells, Fluo-8 calcium fluorescence, primary screen (AID 624126)
# Details: CHO-K1 hM4/Gqi5, Fluo-8 calcium fluorescence, ACh EC20; at 3 µM; active compounds read high; 0% = ACh EC20, 100% = maximal ACh
row,Structure (SMILES),activation
1,O=C(CCNC(=O)c1ccccc1Cl)NN=Cc1ccco1,3.05% (inactive)
2,Cc1ccc(S(=O)(=O)CCC(=O)OCc2ccccc2)cc1,1.2% (inactive)
3,Cc1ccn2cc(-c3nonc3C)cc2c1,3.14% (inactive)
4,Cc1cccc(-c2c(NC(=O)c3ccco3)oc3ccc(Cl)cc3c2=O)c1,7.81% (inactive)
5,COc1ccc(C(=O)N/N=C2\CCS(=O)(=O)c3ccc(F)cc32)cc1OC,2.71% (inactive)
6,Cc1cccc2cc3c(N)c(C(=O)N4CCCc5ccccc54)sc3nc12,-7.18% (inactive)
7,NC(=S)Nc1c(Cl)cccc1Cl,43.9% (active)
8,C[n+]1cccc(C(=O)O)c1,-3.7% (inactive)
9,O=C(O)C1CCCN1S(=O)(=O)c1ccc2c(c1)CCC2 (stereo not drawn),-5.21% (inactive)
10,Cc1ccc(C(=O)CN2C(=O)NC3(CCc4ccccc43)C2=O)c(C)c1 (stereo not drawn),-0.51% (inactive)
11,O=C(c1ccc(C(F)(F)F)cc1)C1CCCN(C(=O)c2csnn2)C1 (stereo not drawn),5.9% (inactive)
12,O=C(Nc1c(Cl)cccc1Cl)C1CCC1,11.8% (inactive)
13,CCc1cc(C(=O)Nc2nnc(C3CC3)s2)sc1C,6.5% (inactive)
14,Cc1ccc(S(=O)(=O)N2CCN(C(=O)CSc3cc(C)ccc3C)CC2)c(C)c1,18.8% (active)
15,CCOC(=O)C1CCN(C(=O)/C=C/c2cc(OC)c(OC)c(OC)c2)CC1,0.77% (inactive)
16,C=CCOc1ccc(/C=N/n2cncn2)cc1OC,8.05% (inactive)
17,O=C(NCCNc1ccccc1[N+](=O)[O-])c1ccccc1F,-0.9% (inactive)
18,Cc1cccc(C)c1-n1nnnc1C1(C)CCC(=O)N1CCOc1ccccc1 (stereo not drawn),6% (inactive)
19,Cc1cc(C)c(S(=O)(=O)c2ccccc2)c(OC(=O)c2c(F)cccc2Cl)n1,1.34% (inactive)
20,COc1ccc2nc(C)cc(Nc3cccc(C(=O)O)c3)c2c1,-1.48% (inactive)

row,Structure (SMILES),activation
1,Cc1ccc(NC(=O)C2CC2)cc1S(=O)(=O)N1CCOCC1,0.09% (inactive)
2,Cc1ccc2nc(-c3ccncc3)cc(C(=O)Nc3ccncc3)c2c1,20.7% (active)
3,COc1ccc(CCNC(=O)CN2C(=O)CCSc3ccccc32)c(OC)c1,0.14% (inactive)
4,CCc1nnc(NS(=O)(=O)c2ccc(NC(=O)c3cccc(OC(F)(F)C(F)F)c3)cc2)s1,13.1% (active)
5,CC1CN(CCOc2ccccc2[N+](=O)[O-])CC(C)O1 (stereo not drawn),1.64% (inactive)
6,Cc1ccc(N(C(=O)c2ccc(CN3CCOCC3)o2)C(C(=O)NCCC(C)C)c2cccs2)c(C)c1 (stereo not drawn),9.68% (inactive)
7,CC(C)(C(=O)N1CCC1(C)C(=O)NS(=O)(=O)c1ccc(Br)cc1)c1ccccc1 (stereo not drawn),1.17% (inactive)
8,CC(=O)n1cc([C@@H]2C=C(C(=O)N3CCN(Cc4ccc5c(c4)OCO5)CC3)O[C@H](OCc3ccc(CO)cc3)C2)c2ccccc21,-4.81% (inactive)
9,OC[C@@H]1CN(Cc2ccc(Cl)cc2)C[C@H](n2cnc3c(NCc4ccncc4)ncnc32)O1,-0.98% (inactive)
10,Cn1c(NC(=O)c2ccco2)c(-c2ccccc2Cl)c(=O)c2ccccc21,31% (active)
11,CC(C)Oc1ccccc1C(=O)NC(CO)C(=O)O (stereo not drawn),7.23% (inactive)
12,CC(=O)c1c(C)[nH]c(C(=O)N2CCN(S(=O)(=O)c3ccc(F)c(F)c3)CC2)c1C,1.38% (inactive)
13,CC(C)n1ncc2c(C(=O)N3CCN(Cc4cccs4)CC3)cc(C3CC3)nc21,3.71% (inactive)
14,COc1cccc(NC(=O)C2CCCN(c3ncnc4c3nc3n4CCCCC3)C2)c1 (stereo not drawn),-6.71% (inactive)
15,CCOC(=O)c1sc(NC(=O)C2CSC3(C)CCC(=O)N23)nc1C (stereo not drawn),2.06% (inactive)
16,COc1cc(/C=C/C(=O)N2CCc3ccccc3C2)cc(OC)c1OC,-4.53% (inactive)
17,CCCC[C@@H]1CN=C(N)N1CCc1cc(C(F)(F)F)cc(C(F)(F)F)c1,-12.2% (inactive)
18,COC(=O)c1ccc(COC(=O)c2cnc(Cl)c(Cl)c2)cc1,1.26% (inactive)
19,Cc1ccc(C)c(NC2=NCC(=O)N2c2ccc3c(c2)OCCO3)c1,-2.16% (inactive)
20,CN(CC(=O)NCCc1ccc(S(N)(=O)=O)cc1)CC(=O)Nc1ccc(F)c(F)c1F,0.07% (inactive)

row,Structure (SMILES),activation
1,CCN1CCN(CC(=O)Nc2sc3c(c2C#N)CCC3)CC1,17.1% (active)
2,Cc1[nH]c2c(C(=O)N3CCCC(CCC(=O)NCc4ccccc4F)C3)cccc2c1C (stereo not drawn),-3.21% (inactive)
3,COC(=O)c1ccc(CNC(=O)C2CCC(=O)N(Cc3ccccn3)C2)cc1 (stereo not drawn),13.8% (active)
4,COCCn1c(SCC(=O)Nc2ccccc2F)nc2c(c1=O)SCC2,1.76% (inactive)
5,Cc1cc(C)cc(C(=O)NC(=S)Nc2ccc3[nH]c(=O)[nH]c3c2)c1,5.23% (inactive)
6,CCCC(C)c1nnc(NC(=O)C2CC(=O)N(c3ccc(OCC)cc3)C2)s1 (stereo not drawn),0.96% (inactive)
7,Cc1nc2sc(C(c3ccco3)N3CCC4(CC3)OCCO4)c(O)n2n1 (stereo not drawn),5.78% (inactive)
8,CC1=C(C(=O)N2CCOCC2)CC(CC(=O)NCc2cccc3ccccc23)C(=O)N1CCC1=CCCCC1 (stereo not drawn),0.96% (inactive)
9,COc1ccc(C(C(=O)NCC2CCCO2)N(C(=O)Cn2nnc3ccccc32)c2ccc(NC(C)=O)cc2)cc1OC (stereo not drawn),6.34% (inactive)
10,CC(Sc1ncnc2c1cnn2-c1ccccc1)C(=O)Nc1ccc(N2CCOCC2)cc1 (stereo not drawn),23.6% (active)
11,COc1ccc(C(=O)Nc2ccc(S(=O)(=O)Nc3onc(C)c3C)cc2)cc1OC,31.2% (active)
12,CC(C)Cn1c(N)c(C(=O)COC(=O)CN2C(=O)C3CC=CCC3C2=O)c(=O)n(C)c1=O (stereo not drawn),-2.93% (inactive)
13,CCOC(=O)[C@]12CCCC=C1N(Cc1ccc3c(c1)OCO3)C(=O)[C@H](CC(=O)NCc1cccs1)C2,23.3% (active)
14,O=C(CCC(=O)OCC(F)(F)C(F)F)NCc1ccccc1,-1.61% (inactive)
15,CCCOc1ccc(C2=CSC3=NCCN23)cc1Cl,15.8% (active)
16,COCCn1c(SCC(=O)N2CCCCCC2)nc2c(c1=O)SCC2,28% (active)
17,CC(C)(C)C(=O)Nc1ccc(-c2cn3cccnc3n2)cc1,1.07% (inactive)
18,Cn1cc(CN2CCCCC2c2ccccn2)c(-c2ccc3c(c2)OCCO3)n1 (stereo not drawn),5.23% (inactive)
